The results in this text go back to PubChem BioAssay (NCATS).

Each structure is given as a SMILES string. Where “and” joins values, the source holds several entries; their conditions need not be identical. Identical values can stand only once. Inconclusive results are not listed. Values without a mark were called inactive. Calls of active or inactive are those of the source. Calls come from the whole dose curve; as a rule, active = well fitted curve in the direction sought with a large enough effect; inconclusive = small, poorly fitted or top-dose-only effect, or another doubt; inactive = no such curve, though single readings can be large; an effect the other way counts as inactive or inconclusive.

Assay [1] can be described thus: Viability qHTS for spleen associated tyrosine kinase inhibitor (SYKi) naive MV4-11 cells (AID 1963823). Note: nearly all actives have a fitted effect of over 40% in size. In short, it runs like this: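 In this viability screen, compounds acted on SYK inhibitor naive MV4-11 cells for three days (72 hr, 37 C). Remaining viable cells were measured by CellTiter-Glo luminescence following a 10 min room-temperature development.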
The nature of assay [2]: Viability qHTS for spleen associated tyrosine kinase inhibitor (SYKi) drug resistant MV4-11 cells (AID 1963824). Note: nearly all actives have a fitted effect of over 35% in size. In short, it runs like this: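 CellTiter-Glo luminescence, read 10 min after reagent addition, reports viability after a 72 hr compound exposure. Cells are an MV4-11 line made resistant to SYK inhibition, seeded at 500 per well onto compound-containing plates.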
(In general: In qHTS, concentration-response curves come from the screen itself.)

Assay [3] in a line: Quantitative highthroughput screen to assess conditional lethalithy of NOMO1 cells grown in RPMI1640 with untreated serum (RPMI+s) (AID 1963876).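 For Viability: 100% = DMSO wells and 0% = empty wells without cells.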 Note: nearly all actives have a fitted effect of over 35% in size. In short, it runs like this:
(§1)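 Each medium arm—HPLM with 10% dialyzed FBS, or RPMI1640 with 5 mM glucose and 10% untreated or dialyzed FBS—was screened against an 11-point, 3-fold compound titration for 48 h at 37 °C, with CellTiter-Glo luminescence as endpoint.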

Assay [4] in a line: Quantitative highthroughput screen to assess conditional lethalithy of NOMO1 cells grown in RPMI1640 with dialyzed fetal bovine serum (RPMI+ds) (AID 1963877).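 For Viability: series mostly up to about 46 µM; 100% = DMSO control wells and 0% = empty wells.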 Note: nearly all actives have a fitted effect of over 30% in size. In short, it runs like this: as §1
Assay [5] is described as follows: Quantitative highthroughput screen to assess conditional lethalithy of NOMO1 cells grown in Human Plasma-Like Medium with dialyzed fetal bovine serum (HPLM+ds) (AID 1963878).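 For Viability: 100% = DMSO wells and 0% = empty wells on each plate.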 Note: nearly all actives have a fitted effect of over 35% in size. In short, it runs like this:
as §1

Assay [6] can be described thus: Quantitative highthroughput screen to assess conditional lethalithy of P12 Ichikawa cells grown in RPMI1640 with untreated serum (RPMI+s) (AID 1963881).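 For Viability: series mostly up to about 46 µM; 100% = DMSO wells and 0% = empty wells without cells.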 Note: nearly all actives have a fitted effect of over 35% in size. The note with it: Potency: viability. The method in brief: as §1
Assay [7] can be described thus: Quantitative highthroughput screen to assess conditional lethalithy of SEM cells grown in Human Plasma-Like Medium with dialyzed fetal bovine serum (HPLM+ds) (AID 1963882). For Viability: series mostly up to about 46 µM. Note: nearly all actives have a fitted effect of over 35% in size. The method in brief: as §1
A short description of assay [8]: Quantitative highthroughput screen to assess conditional lethalithy of SEM cells grown in RPMI1640 with dialyzed fetal bovine serum (RPMI+ds) (AID 1963884).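 For Viability: series mostly up to about 46 µM; 100% = DMSO control wells and 0% = empty wells without cells.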 Note: nearly all actives have a fitted effect of over 35% in size. In short, it runs like this:
as §1

Assay [9] in a line: Cellular viability qHTS for adrenocortical cancer (ACC) cell line NCI-H295R (AID 1963990). Note: nearly all actives have a fitted effect of over 60% in size. In short, it runs like this:
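Adrenocortical carcinoma cells, suspended at 300 000 cells/mL in serum-free DMEM plus ITS, rested overnight before pin transfer of compound. After two days' incubation, ATP-dependent luminescence was recorded and curve-fitted.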

A short description of assay [10]: Quantitative highthroughput screen to assess conditional lethalithy of P12 Ichikawa cells grown in RPMI1640 with dialyzed fetal bovine serum (RPMI+ds) (AID 1963880).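 For Viability: 100% = DMSO wells and 0% = empty wells on each plate.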 Note: nearly all actives have a fitted effect of over 35% in size. As to conditions: Potency: P12-Ichikawa viability. The method in brief: as §1
Assay [11] can be described thus: Quantitative highthroughput screen to assess conditional lethalithy of SEM cells grown in RPMI1640 with unreated serum (RPMI+s) (AID 1963883).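 For Viability: 100% = DMSO wells and 0% = empty wells without cells.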 Note: nearly all actives have a fitted effect of over 35% in size. The method in brief: as §1
Assay [12] is described as follows: Cellular viability qHTS for adrenocortical cancer (ACC) cell line SW-13 (AID 1963989).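 For activity (max response): cells grown in serum-free medium with ITS supplement; % is set by controls: 0 for no effect and ±100 for the full control effect.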 Note: nearly all actives have a fitted effect of over 65% in size. The note with it: SW-13 ACC cells viability, CellTiter-Glo, 48 h; activity (max response): active compounds read low. In short, it runs like this: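 IC50 and maximal-response values come from four-parameter logistic fits of titration data. SW-13 cells in serum-free medium received compounds (up to 46 uM final) for 48 h before CellTiter-Glo luminescence.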

Assay [13] can be described thus: Quantitative highthroughput screen to assess conditional lethalithy of P12 Ichikawa cells grown in Human Plasma-Like Medium with dialyzed fetal bovine serum (HPLM+ds) (AID 1963879). For Viability: series mostly up to about 46 µM. Note: nearly all actives have a fitted effect of over 35% in size. The note with it: Potency: viability. In short, it runs like this:
as §1
Potency is the fitted concentration of half-maximal effect.

Take `Cc1cc(Nc2ncc(Cl)c(Nc3ccccc3S(=O)(=O)C(C)C)n2)c(OC(C)C)cc1C1CCNCC1`: the Potency in assay [1] is 2.59 µM (active); in assay [2] it was 2.31 µM (active) and 2.35 µM (active); in assay [3], 18.6 µM (active); in assay [4], 18.6 µM (active); in assay [5], 13.2 µM (active); in assay [6], 26.3 µM (active). The Potency in assay [7] was 14.8 µM (active); in [8], 16.6 µM (active); in assay [9] it was 2.24 µM (active).

Take `O=C1NC(=O)C(c2cnc3ccccn23)=C1c1cn2c3c(cccc13)CN(C(=O)N1CCOCC1)CC2`: the Potency in [1] is 0.231 µM (active); in [2] it was 0.092 µM (active); in assay [7], 0.0066 µM (active); in assay [8], 0.0074 µM (active). For the same compound, the Potency result in assay [3], in assay [4], in [5] and in [9] was “inactive” throughout.

Consider `CC(C)[C@H](N)C(=O)OCCOCn1cnc2c(=O)[nH]c(N)nc21`, for which the Potency in assay [1] is 5.9 µM (active). Besides, the Potency entry in assay [2], in assay [3], in assay [4], in [5], in assay [10] and in [6] was “inactive” each time. Besides, the Potency result in assay [7], in assay [11] and in [9] was “inactive” each time. The activity (max response) in assay [12] was -3.62% and -11.6%.

For the compound `COc1ccc2nc3cc(Cl)ccc3c(Nc3cc(CN4CCCC4)c(O)c(CN4CCCC4)c3)c2n1`, the Potency in [1] is 0.742 µM (active); in assay [2] it was 1.05 µM (active); in [7], 16.6 µM (active); in assay [12] it was 12.6 µM (active); in [9], 5.62 µM (active). The Potency result in assay [3], in assay [4], in assay [5] and in assay [10] was “inactive” throughout.

Turning to `COC(=O)C1=C(C)NC(C)=C(C(=O)OCCCN2CCC(c3ccccc3)(c3ccccc3)CC2)C1c1cccc([N+](=O)[O-])c1` (stereo not given), the Potency in assay [1] was 4.68 µM (active) and 8.41 µM (active); in assay [2] it was 4.68 µM (active) and 7.5 µM (active); in assay [12] it was 5.62 µM (active) and 13 µM (active); in [9], 7.08 µM (active) and 8.2 µM (active). The Potency entry in [3], in assay [4], in [5], in assay [10], in assay [6] and in [7] was “inactive” throughout. For the same compound, the Potency result in [11] and in assay [8] was “inactive” in each case.

For the compound `Clc1ccccc1C(c1ccccc1)(c1ccccc1)n1ccnc1`, the Potency in assay [1] is 5.25 µM (active); in assay [2], 5.25 µM (active); in assay [12], 16.4 µM (active); in assay [9], 23.1 µM (active). In addition, the Potency entry in assay [3], in assay [4], in assay [5] and in assay [7] was “inactive” each time.

For the compound `OC(Cn1cncn1)(Cn1cncn1)c1ccc(F)cc1F`, the Potency entry in [1], in [2], in [3], in assay [4], in [5] and in [10] was “inactive” in each case. The Potency entry in assay [6], in assay [7], in assay [11], in assay [8] and in [9] was “inactive” throughout. Also, in assay [12], the activity (max response) was 1.07% and 11%.

With `NC[C@H]1O[C@H](O[C@@H]2[C@@H](O)[C@@H](O[C@H]3O[C@H](CO)[C@@H](O)[C@H](N)[C@@H]3O)[C@H](N)C[C@@H]2N)[C@H](O)[C@@H](O)[C@H]1O`, the Potency in [1] was 1.05 µM (active). Further, the Potency entry in assay [2], in assay [3], in [4], in assay [13], in [10] and in assay [6] was “inactive” each time. Also, the Potency result in assay [7], in assay [11], in [8] and in assay [9] was “inactive” each time. Further, the activity (max response) in assay [12] was 12.9%.

For `CCCCS(=N)(=O)CCC(N)C(=O)O` (stereo not given), the Potency in assay [1] was 24.1 µM (active); in assay [2], 17.1 µM (active); in [5], 16.6 µM (active). In addition, the Potency entry in assay [3], in assay [4], in assay [8] and in assay [9] was “inactive” throughout. Further, in assay [12], the activity (max response) is 9.43%.

Take `CCCCc1oc2ccc(NS(C)(=O)=O)cc2c1C(=O)c1ccc(OCCCN(CCCC)CCCC)cc1`: the Potency in [1] was 6.68 µM (active) and 2.59 µM (active) and 6.61 µM (active); in assay [2], 2.99 µM (active) and 2.91 µM (active) and 6.61 µM (active); in [3] it was 1.18 µM (active); in [4], 2.09 µM (active); in assay [13], 8.33 µM (active); in assay [10], 9.35 µM (active). The Potency is 8.33 µM (active) in assay [6]; 4.11 µM (active) and 4.47 µM (active) in [9].

Consider `CCCCCCCCc1ccc(CCC(N)(CO)CO)cc1`, for which the Potency was 5.17 µM (active) in assay [1]; 4.61 µM (active) in assay [2]; 18.7 µM (active) in assay [3]; 23.5 µM (active) in [4]; 23.5 µM (active) in assay [13]; 18.7 µM (active) in assay [10]. Further, the Potency is 18.7 µM (active) in assay [6], 23.5 µM (active) in assay [7], 17.8 µM (active) in assay [12] and 7.08 µM (active) in assay [9].

`Cc1ncc([N+](=O)[O-])n1CCO`: the Potency result in [1], in [2], in assay [3], in [4], in assay [13] and in [10] was “inactive” each time. For the same compound, the Potency entry in assay [6], in assay [7], in assay [11] and in assay [9] was “inactive” each time. In addition, the activity (max response) in [12] was -0.254%.

For the compound `CCc1ccc(OCc2ccccc2C(=O)Nc2ccc3nc(C)cc(N)c3c2)cc1`, the Potency was 1.66 µM (active) in assay [1]; 2.09 µM (active) in assay [2]; 9.35 µM (active) in assay [3]; 8.33 µM (active) in assay [4]; 9.35 µM (active) in [13]; 14.8 µM (active) in assay [10]. The Potency in assay [6] was 13.2 µM (active); in [7] it was 3.72 µM (active); in [11], 10.5 µM (active); in assay [8], 10.5 µM (active); in assay [12], 5.01 µM (active); in assay [9] it was 5.62 µM (active).
